According to PubChem BioAssay (EPA / NIEHS):
Results filed as inconclusive are left out. The source made the active and inactive calls. The calls were made as follows, unless noted: active = hit-call score of the fitted dose curve at least 0.9, where 1 is the maximum; inactive = score below 0.9.

Assays:
[1] = target: human RAR-related Orphan Receptor beta (RORb), RORB (gene 6096) (UniProt Q92753); assay: ATG_RORb_TRANS: Attagene TRANS-FACTORIAL HepG2 Assay for human RAR-related Orphan Receptor beta (RORb) (AID 2283010; active = hit-call score of the fitted dose curve at least 0.9, where 1 is the maximum)
Chain of human RAR-related Orphan Receptor beta (RORb), RORB (gene 6096) (Q92753 whole entry, looked up, the tested form may be a part): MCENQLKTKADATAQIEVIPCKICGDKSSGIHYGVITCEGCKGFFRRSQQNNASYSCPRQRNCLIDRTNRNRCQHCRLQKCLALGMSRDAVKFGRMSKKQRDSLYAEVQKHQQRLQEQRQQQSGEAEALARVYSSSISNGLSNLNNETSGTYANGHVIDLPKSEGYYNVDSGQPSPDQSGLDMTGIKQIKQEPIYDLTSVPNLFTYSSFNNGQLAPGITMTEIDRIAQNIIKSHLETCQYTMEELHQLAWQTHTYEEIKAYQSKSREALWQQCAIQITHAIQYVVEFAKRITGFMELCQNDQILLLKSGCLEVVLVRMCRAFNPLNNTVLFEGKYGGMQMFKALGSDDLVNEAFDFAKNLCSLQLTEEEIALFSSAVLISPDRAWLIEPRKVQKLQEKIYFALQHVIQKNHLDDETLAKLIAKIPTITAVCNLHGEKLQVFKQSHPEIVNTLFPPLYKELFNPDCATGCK
In short: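 HepG2 cells were transiently transfected with multiplexed GAL4-UAS reporter units expressing chimeric nuclear receptor–GAL4 proteins, then dosed for 24 h. Reporter mRNA was quantified by RT-PCR with fluorescent labelling and capillary electrophoresis; gain of signal was fitted relative to DMSO.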

[2] = target: Retinoic acid receptor RXR-alpha (Homo sapiens) (UniProt P19793); assay: ATG_RXRa_TRANS: Attagene TRANS-FACTORIAL HepG2 Assay for human Retinoid X Receptor alpha (RXRa) (AID 2283012; active = hit-call score of the fitted dose curve at least 0.9, where 1 is the maximum)
Chain of Retinoic acid receptor RXR-alpha (Homo sapiens) (P19793 whole entry, looked up, the tested form may be a part): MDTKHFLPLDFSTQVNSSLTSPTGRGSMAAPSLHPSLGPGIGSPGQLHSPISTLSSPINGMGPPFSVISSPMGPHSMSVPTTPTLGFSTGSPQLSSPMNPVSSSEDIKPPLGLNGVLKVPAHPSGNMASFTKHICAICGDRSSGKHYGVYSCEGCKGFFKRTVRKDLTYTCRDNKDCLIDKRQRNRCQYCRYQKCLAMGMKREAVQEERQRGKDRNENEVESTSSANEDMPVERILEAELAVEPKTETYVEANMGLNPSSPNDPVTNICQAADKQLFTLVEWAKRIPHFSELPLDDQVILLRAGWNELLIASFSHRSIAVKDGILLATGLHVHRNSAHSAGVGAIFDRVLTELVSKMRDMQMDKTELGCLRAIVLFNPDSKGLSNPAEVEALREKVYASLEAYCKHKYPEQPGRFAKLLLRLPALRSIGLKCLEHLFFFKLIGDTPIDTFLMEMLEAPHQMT
In short: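 HepG2 cells transiently transfected with multiplexed GAL4-UAS reporter units and chimeric NR-GAL4 fusions, dosed 24 h. Reporter mRNA measured by RT-PCR, FAM labelling, HpaI digestion and capillary electrophoresis; gain-of-signal fitted relative to DMSO baseline.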

[3] = read-out: E-selectin (Homo sapiens) (UniProt P16581); assay: BSK_3C_Eselectin: BioMAP Diversity Plus: 3C Assay for Eselectin Biomarker Activity (AID 2283015); conditions: primary human endothelial cells (HUVEC); actives raise or lower the signal
In short: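 E-selectin ELISA readout, fitted bidirectionally relative to DMSO, taken 24 h post-dosing in HUVEC cultures of the 3C system. Overt cytotoxicity tracked with sulforhodamine B staining of parallel wells.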

[4] = read-out: Interleukin-1 alpha (IL1a), IL1A (gene 3552); assay: BSK_BE3C_IL1a: BioMAP Diversity Plus: BE3C Assay for Interleukin-1 alpha (IL1a) Biomarker Activity (AID 2283016); conditions: primary human bronchial epithelial cells; actives raise or lower the signal
In short: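 Human primary bronchial epithelial cells (BE3C system) were dosed with compound and IL-1a measured by ELISA 24 h later. Activity was fitted bidirectionally against DMSO baseline; cytotoxicity was tracked in parallel cultures by SRB total-protein staining.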

[5] = read-out: Monocyte Chemoattractant Protein-1 (MCP1), CCL2 (gene 6347); assay: BSK_3C_MCP1: BioMAP Diversity Plus: 3C Assay for Monocyte Chemoattractant Protein-1 (MCP1) Biomarker Activity (AID 2283017); conditions: primary human endothelial cells (HUVEC); actives raise or lower the signal
In short: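 MCP-1 was measured by ELISA 24 h after dosing in primary HUVEC 3C cultures and fitted in both directions relative to DMSO; cytotoxicity was checked by SRB total-protein staining in parallel wells.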

[6] = read-out: Monocyte Chemoattractant Protein-1 (MCP1), CCL2 (gene 6347); assay: BSK_4H_MCP1: BioMAP Diversity Plus: 4H Assay for Monocyte Chemoattractant Protein-1 (MCP1) Biomarker Activity (AID 2283018); conditions: primary human endothelial cells (HUVEC); actives raise or lower the signal
In short: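 Human umbilical vein endothelial cells (4H system) dosed with chemical; MCP-1 measured by ELISA 24 h after dosing. Bidirectional curve fitting against DMSO negative control as baseline; parallel SRB total-protein staining tracks overt cytotoxicity.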

[7] = read-out: Human Leukocyte Antigen - DR isotype (HLADR), HLA-DRA (gene 3122); assay: BSK_3C_HLADR: BioMAP Diversity Plus: 3C Assay for Human Leukocyte Antigen - DR isotype (HLADR) Biomarker Activity (AID 2283019); conditions: primary human endothelial cells (HUVEC); actives raise or lower the signal
In short: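 Bidirectional fitting against DMSO was applied to the HLA-DR ELISA signal from human umbilical vein endothelial cells, 24 h post-dose. Cytotoxicity came from parallel SRB total-protein staining; 3C proliferation was counted by SRB at 48 h.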

[8] = read-out: Interleukin-8 (IL8), CXCL8 (gene 3576); assay: BSK_3C_IL8: BioMAP Diversity Plus: 3C Assay for Interleukin-8 (IL8) Biomarker Activity (AID 2283020); conditions: primary human endothelial cells (HUVEC); actives raise or lower the signal
In short: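 Primary human umbilical vein endothelial cells (3C system) were exposed to test chemical for 24 h, then IL-8 was quantified by ELISA. Responses were fitted bidirectionally against DMSO vehicle as baseline.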

[9] = read-out: Monokine induced gamma interferon (MIG), CXCL9 (gene 4283); assay: BSK_3C_MIG: BioMAP Diversity Plus: 3C Assay for Monokine induced gamma interferon (MIG) Biomarker Activity (AID 2283021); conditions: primary human endothelial cells (HUVEC); actives raise or lower the signal;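 as to AC50: MIG protein level measured by immunoassay in the treated endothelial cultures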
In short: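 Primary human umbilical vein endothelial cells in the 3C system were exposed to chemical for 24 h, after which MIG was quantified by ELISA. Activity was fitted bidirectionally against DMSO as negative control and baseline.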

[10] = target: human Vitamin D Receptor (VDR), VDR (gene 7421) (UniProt P11473); assay: ATG_VDR_TRANS: Attagene TRANS-FACTORIAL HepG2 Assay for human Vitamin D Receptor (VDR) (AID 2283022; active = hit-call score of the fitted dose curve at least 0.9, where 1 is the maximum)
Chain of human Vitamin D Receptor (VDR), VDR (gene 7421) (P11473 whole entry, looked up, the tested form may be a part): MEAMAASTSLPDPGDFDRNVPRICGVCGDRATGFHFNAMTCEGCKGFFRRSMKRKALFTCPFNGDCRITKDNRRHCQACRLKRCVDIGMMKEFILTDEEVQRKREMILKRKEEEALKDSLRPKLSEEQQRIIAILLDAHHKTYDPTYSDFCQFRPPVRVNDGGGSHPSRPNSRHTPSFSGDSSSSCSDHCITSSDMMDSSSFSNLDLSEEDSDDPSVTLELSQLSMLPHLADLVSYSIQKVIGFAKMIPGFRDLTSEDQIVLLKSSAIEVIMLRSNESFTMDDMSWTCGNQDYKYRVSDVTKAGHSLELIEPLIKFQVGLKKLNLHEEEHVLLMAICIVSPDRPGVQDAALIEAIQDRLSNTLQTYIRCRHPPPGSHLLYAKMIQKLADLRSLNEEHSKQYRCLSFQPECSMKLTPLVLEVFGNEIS
In short: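 Transactivation by an exogenous VDR-Gal4 chimera in transiently transfected HepG2 cells was measured as reporter transcript level 24 hours after chemical treatment. RT-PCR products were analysed by capillary electrophoresis and fitted in the positive direction relative to DMSO.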

[11] = BSK_3C_SRB: Viability Assessment in the BioMAP Diversity Plus: 3C Assay (AID 2283023); conditions: primary human endothelial cells (HUVEC);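 also: fitted both ways against DMSO so a hit may be signal rise or drop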
In short: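 Cytotoxicity readout in parallel HUVEC 3C cultures: after 24 h compound exposure, cells fixed with 10% TCA, stained with 0.1% SRB and read at 560 nm. Gain or loss relative to DMSO fitted.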

[12] = read-out: Matrix Metallopeptidase 1 (MMP1), MMP1 (gene 4312); assay: BSK_BE3C_MMP1: BioMAP Diversity Plus: BE3C Assay for Matrix Metallopeptidase 1 (MMP1) Biomarker Activity (AID 2283024); conditions: primary human bronchial epithelial cells; actives raise or lower the signal
In short: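 Primary human bronchial epithelial cells were dosed with test chemicals, and MMP1 levels were measured by ELISA 24 h later. Data were fitted bidirectionally against DMSO as the negative control and activity baseline.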

[13] = BSK_3C_Vis: BioMAP Diversity Plus: 3C Assay for Morphology Visualization (AID 2283025); conditions: primary human endothelial cells (HUVEC);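 also: fitted both ways so gain or loss versus DMSO counts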
In short: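 Human umbilical vein endothelial cells in the 3C system were imaged by light microscopy 24 h after chemical dosing to record cell morphology. Activity was fitted bidirectionally against DMSO as negative control and baseline; the endpoint serves as a background control.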

[14] = read-out: Pselectin, SELP (gene 6403); assay: BSK_4H_Pselectin: BioMAP Diversity Plus: 4H Assay for Pselectin Biomarker Activity (AID 2283026); conditions: primary human endothelial cells (HUVEC); actives raise or lower the signal
In short: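 Primary human umbilical vein endothelial cells were exposed to test chemical for 24 h, then cell-surface P-selectin was quantified by ELISA. Activity was fitted bidirectionally against DMSO as negative control and baseline.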

[15] = BSK_4H_SRB: Viability Assessment in the BioMAP Diversity Plus: 4H Assay (AID 2283027); conditions: primary human endothelial cells (HUVEC);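 also: cells exposed to compound for 24 h before staining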;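 as to AC50: curves fitted both ways versus DMSO so AC50 may be loss or gain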
In short: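 Human umbilical vein endothelial cells were dosed with chemical and, after 24 h, fixed with 10% TCA, stained with 0.1% sulforhodamine B, and read at 560 nm to give total protein as a cytotoxicity measure. Bidirectional fitting relative to DMSO control.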

[16] = read-out: Thrombomodulin, THBD (gene 7056); assay: BSK_3C_Thrombomodulin: BioMAP Diversity Plus: 3C Assay for Thrombomodulin Biomarker Activity (AID 2283029); conditions: primary human endothelial cells (HUVEC); actives raise or lower the signal
In short: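 Primary human umbilical vein endothelial cells (3C system) were exposed to chemical for 24 h, then thrombomodulin levels were measured by ELISA. Activity was fitted bidirectionally against the DMSO negative control as baseline.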

[17] = read-out: Urokinase-type plasminogen activator receptor (uPAR), PLAUR (gene 5329); assay: BSK_4H_uPAR: BioMAP Diversity Plus: 4H Assay for Urokinase-type plasminogen activator receptor (uPAR) Biomarker Activity (AID 2283030); conditions: primary human endothelial cells (HUVEC); actives raise or lower the signal
In short: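 uPAR level read by ELISA on HUVEC cultures (BioMAP 4H) 24 h post-dosing, analyzed for gain or loss relative to DMSO. Parallel SRB staining assessed overt cytotoxicity.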

[18] = read-out: Vascular endothelial growth factor receptor 2 (Homo sapiens) (UniProt P35968); assay: BSK_4H_VEGFRII: BioMAP Diversity Plus: 4H Assay for Vascular endothelial growth factor receptor 2 (VEGFR2) Biomarker Activity (AID 2283031); conditions: primary human endothelial cells (HUVEC); actives raise or lower the signal
In short: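 Measured by ELISA after 24 h of compound treatment: VEGFR2 on primary human umbilical vein endothelial cells, fitted in both directions relative to DMSO. Parallel cultures received SRB staining (560 nm) for overt cytotoxicity.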

[19] = target: human Retinoid X Receptor beta (RXRb), RXRB (gene 6257) (UniProt P28702); assay: ATG_RXRb_TRANS: Attagene TRANS-FACTORIAL HepG2 Assay for human Retinoid X Receptor beta (RXRb) (AID 2283013; active = hit-call score of the fitted dose curve at least 0.9, where 1 is the maximum)
Chain of human Retinoid X Receptor beta (RXRb), RXRB (gene 6257) (P28702 whole entry, looked up, the tested form may be a part): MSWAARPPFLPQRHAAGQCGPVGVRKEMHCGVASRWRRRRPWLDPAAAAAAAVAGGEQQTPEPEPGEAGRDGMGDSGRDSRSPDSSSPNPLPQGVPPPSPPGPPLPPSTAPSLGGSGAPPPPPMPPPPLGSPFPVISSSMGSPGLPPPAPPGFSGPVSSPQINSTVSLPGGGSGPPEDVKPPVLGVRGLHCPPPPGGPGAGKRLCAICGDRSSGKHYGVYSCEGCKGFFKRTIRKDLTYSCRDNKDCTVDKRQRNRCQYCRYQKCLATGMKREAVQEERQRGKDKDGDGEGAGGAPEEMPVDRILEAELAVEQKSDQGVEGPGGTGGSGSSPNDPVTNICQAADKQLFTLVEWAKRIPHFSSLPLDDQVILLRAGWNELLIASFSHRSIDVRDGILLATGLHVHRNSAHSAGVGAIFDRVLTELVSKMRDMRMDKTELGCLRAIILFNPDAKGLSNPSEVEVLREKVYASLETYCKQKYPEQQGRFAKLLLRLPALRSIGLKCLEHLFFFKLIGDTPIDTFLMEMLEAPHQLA
In short: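 HepG2 cells transiently transfected with multiplexed reporter units driven by GAL4-UAS and exogenous chimeric NR-Gal4 proteins; treated 24 h. Reporter mRNA measured by RT-PCR, 6-FAM labelling and capillary electrophoresis; gain-of-signal fitted versus DMSO baseline.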

[20] = BSK_BE3C_SRB: Viability Assessment in the BioMAP Diversity Plus: BE3C Assay (AID 2283028); conditions: primary human bronchial epithelial cells;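 as to AC50: fitted both ways so AC50 may mark signal gain or loss versus DMSO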
In short: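 Cytotoxicity read-out: SRB (0.1%) staining of TCA-fixed (10%) human lung bronchial epithelial cells, absorbance 560 nm, 24 h post-dosing. Curves fitted both directions relative to DMSO.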

Measured: AC50

Chain of E-selectin (Homo sapiens) (P16581 whole entry, looked up): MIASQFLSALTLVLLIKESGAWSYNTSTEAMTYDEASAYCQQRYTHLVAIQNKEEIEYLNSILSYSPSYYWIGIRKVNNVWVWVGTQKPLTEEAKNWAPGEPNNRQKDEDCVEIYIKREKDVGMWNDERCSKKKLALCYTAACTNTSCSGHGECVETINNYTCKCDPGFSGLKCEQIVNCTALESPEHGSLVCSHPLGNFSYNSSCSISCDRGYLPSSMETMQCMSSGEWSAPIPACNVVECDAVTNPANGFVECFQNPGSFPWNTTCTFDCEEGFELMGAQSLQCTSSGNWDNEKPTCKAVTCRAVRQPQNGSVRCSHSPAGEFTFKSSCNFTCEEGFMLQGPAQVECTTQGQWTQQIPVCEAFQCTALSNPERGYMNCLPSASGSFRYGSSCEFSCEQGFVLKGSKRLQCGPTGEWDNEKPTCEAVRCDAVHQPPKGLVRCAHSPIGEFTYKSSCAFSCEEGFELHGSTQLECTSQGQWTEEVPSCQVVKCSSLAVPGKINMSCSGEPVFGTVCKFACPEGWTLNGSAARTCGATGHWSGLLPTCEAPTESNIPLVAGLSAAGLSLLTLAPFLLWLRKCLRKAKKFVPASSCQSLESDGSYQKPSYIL

COc1ccc2c(c1)c(CC(=O)O)c(C)n2C(=O)c1ccc(Cl)cc1
active: [12] 7.79 µM
not listed: [19] | [20]
inactive: all other assays above

CCCCOC(=O)CCCCCCCCC(=O)OCCCC
not listed: [10] | [20]
inactive: all other assays above

C[Si]1(C)O[Si](C)(C)O[Si](C)(C)O[Si](C)(C)O1
active: [19] 46.9 µM
not listed: [2] | [10]
inactive: all other assays above

Nc1nc(N)c2nc(CNc3ccc(C(=O)N[C@@H](CCC(=O)O)C(=O)O)cc3)cnc2n1
inactive: all assays above

CCCCC(CC)COC(=O)CC(C(=O)OCC(CC)CCCC)S(=O)(=O)O (configuration not stated)
inactive: [1] | [2] | [19] | [10] | [16] | [18]
active: [3] 38.1 µM | [4] 11.6 µM | [5] 31.4 µM | [6] 29.3 µM | [7] 37.9 µM | [8] 30.6 µM | [9] 38 µM | [11] 31.2 µM | [12] 10.2 µM | [13] 37.5 µM | [14] 32.2 µM | [15] 38 µM | [20] 6.46 µM | [17] 39 µM

O=C(N[C@@H](Cc1ccccc1)[C@@H](O)C(=O)N1C[C@@H](O)[C@@H](O)C1)c1cc2cc(Cl)ccc2[nH]1
not listed: [19]
inactive: all other assays above

CC(=O)OC/C=C(\C)CCC=C(C)C
not listed: [10]
inactive: all other assays above
